This note sets out measurements from PubChem BioAssay (EPA / NIEHS).

A short description of this assay: CCTE_Mundy_HCI_Cortical_Synap_Neur_Matur_BPCount: CCTE's Synaptogenesis and Neurite Maturation Assay in rat cortical cells for Branch Point Count, Mundy Lab (AID 2284211). Summed up:
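In this multiplexed morphology assay, cortical cells from rat receive chemicals at DIV 7 and are fixed at DIV 12, then immunostained and imaged; branch points are counted, with DMSO as baseline.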

Values joined by “and” are separate entries in the source; they are usually repeats but may differ in a detail not shown here. Equal entries are not always repeated. Active and inactive are the calls of the source. How the source made its calls: active means hit-call score of the fitted dose curve at least 0.9, where 1 is the maximum; inactive means score below 0.9.

What is called AC50 is the concentration at which the activity in the assay is half-maximal. As to `CC#C[C@]1(O)CC[C@H]2[C@@H]3CCC4=CC(=O)CCC4=C3[C@@H](c3ccc(N(C)C)cc3)C[C@@]21C`, the AC50 is 18.4 µM (active) and 27.4 µM (active).
